High-throughput results deposited in PubChem by University of Pittsburgh Molecular Library Screening Center.
HIV RNase H inh-1 = blocks HIV-1 RNase H cleavage of RNA/DNA duplex. inhibition, % at 10 µM. hit rate 1.9% among 65,000. AID 565. P04585. RT-RNase H RNA/DNA duplex cleavage, fluorescence; in the data active = inhibition above about 50%
HIV RNase H inh-2 = confirmation of HIV-1 reverse transcriptase RNase H inhibitors; shares compounds with HIV RNase H inh-1; Recombinant RT RNase H, fluorescent RNA/DNA duplex cleavage; inhibition, % at 10 µM; hit rate 39% among 1,000; AID 651; in the data active = inhibition above about 48%
Of the large screens only hits and unclear results are named; the others gave an inactive call (follow-up assays come after a bar, where shown). This excerpt belongs to a sample that is enriched for hits.

Cc1sc(NC(=O)c2oc3ccccc3c2C)c(C#N)c1C	HIV RNase H inh-1 57 | HIV RNase H inh-2 83
CCC(CC)c1nc(NCCC(=O)O)c2ccccc2n1	HIV RNase H inh-1 76 | HIV RNase H inh-2 inactive
CCOC(=O)Cc1c(C)nc2c(-c3ccc(Cl)cc3)c[nH]n2c1=O	none
CCC1CC2(C)NC(=O)c3c(sc4c3CC(C)(C)OC4)N2C1=O (configuration not stated)	HIV RNase H inh-1 79 | HIV RNase H inh-2 60
Cc1nn(-c2ccccc2)c2sc(C(=O)OCc3nnc(-c4ccccc4)o3)cc12	none
C=CCN1C(=O)C2(/C(=C(\O)c3ccc4c(c3)OCCO4)C(=O)C(=O)N2CCCOC)c2ccccc21 (configuration not stated)	none
COC(=O)c1ccc(CSc2nc3ccccc3c(=O)n2Cc2ccco2)o1	none
COc1ccccc1NC(=O)CSc1nnc(COc2ccc(Cl)cc2)n1Cc1ccco1	none
CCOC(=O)C1=C(CSc2nc(C)ccc2C#N)OC(N)=C(C#N)C1c1cccc(OC)c1OC (configuration not stated)	none
CCOc1ccc(-n2ccnc2SCC(=O)NCc2ccc3c(c2)OCO3)cc1	none
C=CCn1c(SCC(=O)NC(=O)NCc2ccco2)nc2sc(C)c(C)c2c1=O	HIV RNase H inh-1 92 | HIV RNase H inh-2 63
Cc1cc(NC(=O)CSc2nc3c(c(=O)n2CCc2ccccc2)SC(C)C3)no1 (configuration not stated)	none
Cc1ccc(N(CC(=O)N2CCN(C3CCCCC3)CC2)S(=O)(=O)c2cccnc2)cc1	none
COCCn1c(COc2ccc(C)cc2)nc2ccccc21	none
c1ccc(-c2ccccn2)nc1	none
Cc1cc(C)n(CCCNCC(O)c2ccccc2)n1 (configuration not stated)	none
CCn1cc(C(=O)N2CCCc3ccccc32)c2cc(OC)c(OC)cc2c1=O	none
CCc1cc2c(NCCC(=O)O)nc(C)nc2s1	none
CC(c1ccccc1F)n1cc(C(=O)NCCc2ccco2)nn1 (configuration not stated)	none
O=C(Nc1nc2c(s1)CCCC2)c1cccs1	none
Cc1cccc(N2CCN(C(=O)c3ccncc3)CC2C)c1 (configuration not stated)	none
O=S1(=O)C=CC(N2CCOCC2)C1 (configuration not stated)	none
COCc1nc2ccccc2n1CCOc1ccccc1OC	HIV RNase H inh-1 80.3 | HIV RNase H inh-2 inactive
CC(NC(=O)c1ccnc(C(C)(C)C)c1)c1ccccc1 (configuration not stated)	none
N#CCCC12CCCCC1=Nc1ccccc12 (configuration not stated)	none
Cc1cc(NC(=O)CSc2nnc(C(C)N(C)C)n2Cc2ccccc2)no1 (configuration not stated)	none
Cc1cccc(N2CCN(C(=O)Cn3sc4nc(C)cc(C)c4c3=O)CC2C)c1 (configuration not stated)	HIV RNase H inh-1 93 | HIV RNase H inh-2 56
COC(=O)CN(c1ccc(F)cc1)S(=O)(=O)c1ccc2c(c1)OCCO2	none
Cc1nn(-c2ccccc2)c2[nH]c(=O)c(CNCc3ccc4c(c3)OCO4)cc12	none
O=c1oc2cc(O)ccc2c2c1CCCC2	none
Cc1cc(NC(=O)CSc2nc3cc4c(cc3c(=O)n2CCc2ccccc2)OCO4)no1	HIV RNase H inh-1 78 | HIV RNase H inh-2 71
COc1cc(-c2nnc3sc(C4CCCCC4)nn23)cc(OC)c1OC	none
O=C1CC(C(=O)N2CCOCC2)C2(CCCC2)O1 (configuration not stated)	none
COc1ccc(-c2nnc3sc(-c4c(OC)cccc4OC)nn23)cc1	none
COc1cccc2c1OC1(C)CC2/C(=C(\C)O)C(=O)N1 (configuration not stated)	none
COc1ccc(O)c(-c2cc(-c3cccs3)[nH]n2)c1	none
Cc1ccc(SCC(=O)NCCCN2CCOCC2)cc1	none
Cc1cc(NC(=O)CSc2nc3ccccc3c(=O)n2Cc2ccc(F)cc2)no1	HIV RNase H inh-1 68 | HIV RNase H inh-2 inactive
O=C(c1ccco1)N1CCN(C(=O)C2CCCc3c2[nH]c2ccc(Cl)cc32)CC1 (configuration not stated)	none
COc1ccc(C(c2nnnn2CCc2ccccc2)N2CCN(C)CC2)cc1OC (configuration not stated)	none
C=CCn1c(SCC(=O)NCCCC)nc2scc(-c3ccco3)c2c1=O	none
CCCCc1ccc(C2C(C#N)=C(N)SC(N)=C2C#N)s1	none
COc1cc(C(=O)Nc2ccc(-c3nc4cc(C)ccc4o3)c(O)c2)cc(OC)c1OC	none
O=c1c2c3c(sc2nc2sc(CN4CCOCC4)cn12)CCCC3	none
CCOC(=O)C1=C(C)N=C2SC(CC)C(=O)N2C1c1ccc(OC(C)=O)c(OCC)c1 (configuration not stated)	none
Cc1oc(-c2ccc(Cl)cc2)cc1-c1nn2c(-c3ccoc3C)nnc2s1	HIV RNase H inh-1 86 | HIV RNase H inh-2 55
CCn1ncc(C2=NOC(C(=O)Nc3c(C)n(C)n(-c4ccccc4)c3=O)C2)c1C (configuration not stated)	none
CCCCCSc1nc2c(c(=O)[nH]c(=O)n2C)n1CC	HIV RNase H inh-1 73 | HIV RNase H inh-2 inactive
CCOC(=O)c1ccc2c(c1)NC(=O)C(N1CCN(c3ccc(OC)cc3)CC1)S2 (configuration not stated)	HIV RNase H inh-1 85.3 | HIV RNase H inh-2 inactive
Nn1cnn(Cc2ccccc2)c1=S	HIV RNase H inh-1 73.4 | HIV RNase H inh-2 inconclusive
O=C(O)C1Nc2c(C(=O)N3CCOCC3)cccc2C2C=CCC12 (configuration not stated)	HIV RNase H inh-1 76.8 | HIV RNase H inh-2 inactive
CCCCCCn1c(SCC(=O)Nc2cc(C)on2)nc2ccccc2c1=O	none
CCOc1ccc(NC(=O)CN(C)c2nnnn2-c2ccccc2)cc1OCC	none
COc1ccc(CCn2c(SCC(=O)Nc3cc(C)on3)nc3ccccc3c2=O)cc1OC	none
Nc1ccc2[nH]ncc2c1	none
O=C(O)c1ccc2c(c1)NC(=O)C(N1CCCC1)S2 (configuration not stated)	HIV RNase H inh-1 92.1 | HIV RNase H inh-2 62.8
COc1ccc(-c2nn3c(COc4ccccc4)nnc3s2)cc1OC	HIV RNase H inh-1 68.0 | HIV RNase H inh-2 inactive
Cc1nn(-c2ccccc2)c2[nH]c(=O)c(CNc3ccc4c(c3)OCCO4)cc12	HIV RNase H inh-1 80.2 | HIV RNase H inh-2 inactive
Nn1c(-c2ccccn2)nnc1-c1ccccn1	none
CCOC(=O)C1=C(C)NC(=O)C(C(N)=O)C1c1ccccc1 (configuration not stated)	none
CCOC(=O)N1CCN(C(=O)CSc2nnc(Cc3ccccc3)o2)CC1	none
CC1CN(C2CCN(C(=O)c3ccccc3Cl)CC2)CC(C)O1 (configuration not stated)	none
CCOc1ccccc1NC(=O)Cn1nnc(-c2ccc(OCC)c(OCC)c2)n1	none
CC(=O)c1ccc(OCC(O)CN2CCN(c3ccccn3)CC2)cc1 (configuration not stated)	none
CCOC(=O)CCSc1nnc(-c2cccnc2)n1-c1ccccc1OC	none
O=C(OCC(=O)N1CCCC1)c1cccs1	none
CSc1nc2sc3c(c2c2nnnn12)CC(C)(C)OC3	none
c1ccc(Cn2ncc3ccccc32)cc1	none
O=C(NC(=O)c1cccc(OC(F)(F)C(F)F)c1)OC1CCS(=O)(=O)C1 (configuration not stated)	none
CCCCOc1ccc(Cl)cc1CSc1nnc(C)n1N	none
CCOc1cccc(OCCCNCCCOC)c1	none
Cc1cc2nc(NC3=NCN(Cc4ccc5c(c4)OCO5)CN3)nc(C)c2cc1C	none
CCOC(=O)C(Oc1ccc(=O)n(-c2ccccc2)n1)C(C)=O (configuration not stated)	none
